The compounds below were run on Roseburia intestinalis (assay: growth AUC relative to DMSO control (median of replicates) (fraction); higher = more growth (less inhibition), active = hit call of the paper). Conditions: 20 µM; 24 h;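 active = AUC reduced over 20% with Padj below 0.05 in at least 2 of 3 replicates; inactive = otherwise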.
How it was run: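 Hourly OD600 readings over 24 h tracked anaerobic gut bacterial monocultures grown at 37 °C in mGAM from OD600 0.05 with 20 µM compound (1% DMSO). After the minimum OD was set to 0, area under the growth curve was normalised to the plate median of solvent-only wells, or to row and column medians on the industrial chemical plate. Values are medians of three biological replicates grown on separate days.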

Compound | growth AUC
O=C1C=C(N(Cc2ccc(Cl)nc2)CC(F)F)CO1 | 1.02 (inactive)
Cc1ccc(N(SC(F)(Cl)Cl)S(=O)(=O)N(C)C)cc1 | 1.01 (inactive)
Cc1nnc(-c2ccccc2)c(=O)n1N | 0.97 (inactive)
CCC(C)Nc1c([N+](=O)[O-])cc(C(C)(C)C)cc1[N+](=O)[O-] (stereo not drawn) | 0.927 (inactive)
CC(C)(C)[C@@H](O)[C@H](Oc1ccc(Cl)cc1)n1cncn1 | 1.08 (inactive)
COc1cc(OC)nc(NC(=O)[N-]S(=O)(=O)c2ncccc2OCC(F)(F)F)n1.[Na+] | 1.01 (inactive)
COCC(=O)N(c1c(C)cccc1C)[C@H](C)C(=O)OC | 0.966 (inactive)
CCCCN(CC)c1c([N+](=O)[O-])cc(C(F)(F)F)cc1[N+](=O)[O-] | 1.04 (inactive)
Cc1cc(Cl)ccc1OCC(=O)O.O.[Na] | 1.02 (inactive)
O=C(NC(=O)c1c(F)cccc1F)Nc1ccc(Cl)cc1 | 0.983 (inactive)
N#Cc1c[nH]cc1-c1cccc(Cl)c1Cl | 1.14 (inactive)
CNC(=O)Oc1cccc2c1OC(C)(C)C2O (stereo not drawn) | 0.979 (inactive)
O=C(OC1CCCCC1)c1ccccc1C(=O)OC1CCCCC1 | 0.983 (inactive)
CCN(CC)N=O | 1 (inactive)
CS(=O)(=O)c1ccc(C(=O)C2C(=O)CCCC2=O)c([N+](=O)[O-])c1 | 0.976 (inactive)
Nc1cc(Cl)ccc1Cl | 1.09 (inactive)
COS(=O)(=O)[O-].Cn1c(-c2ccccc2)cc(-c2ccccc2)[n+]1C | 0.948 (inactive)
O=P(OC(CCl)CCl)(OC(CCl)CCl)OC(CCl)CCl | 0.949 (inactive)
CNC(=O)O/N=C(\C)C(C)S(C)=O (stereo not drawn) | 0.991 (inactive)

Compound | growth AUC
CN(C)c1nc(=O)n(C2CCCCC2)c(=O)n1C | 1.02 (inactive)
CC(C)=CC1C(C(=O)OCc2cccc(Oc3ccccc3)c2)C1(C)C (mixture of isomers) | 0.908 (inactive)
Cc1cc(OC(=O)N(C)C)nn1C(=O)N(C)C | 1.06 (inactive)
CC(Oc1ccc(Oc2nc3ccc(Cl)cc3o2)cc1)C(=O)O (racemic) | 1.12 (inactive)
COP(=S)(OC)Oc1ccc(SC)c(C)c1 | 1.03 (inactive)
CCS(=O)(=O)c1cccnc1S(=O)(=O)NC(=O)Nc1nc(OC)cc(OC)n1 | 1 (inactive)
O.[Br-].[Br-].c1cc[n+]2c(c1)-c1cccc[n+]1CC2 | 1.04 (inactive)
O=C(O)C(F)(F)C(F)(F)C(F)(F)C(F)(F)C(F)(F)C(F)(F)C(F)(F)C(F)(F)F | 0.975 (inactive)
COP(=O)(OC)Oc1ccc([N+](=O)[O-])cc1 | 1.04 (inactive)
C[N+](C)(C)CCCl.[Cl-] | 0.994 (inactive)
CCOP(=O)(OCC)ON1C(=O)c2cccc3cccc(c23)C1=O | 0.9 (inactive)
CCOP(=O)(OCC)Oc1ccc([N+](=O)[O-])cc1 | 1.03 (inactive)
COP(=S)(OC)Oc1ccc([N+](=O)[O-])c(Cl)c1 | 0.926 (inactive)
N#Cc1sc2c(=O)c3ccccc3c(=O)c=2sc1C#N | 1 (inactive)
ClC1=C(Cl)[C@]2(Cl)C3CC=CC3[C@@]1(Cl)C2(Cl)Cl (stereo partly drawn) | 1 (inactive)
Clc1cc(Cl)c(Cl)cc1Cl | 0.962 (inactive)
CCOP(=S)(OCC)SCSCC | 0.962 (inactive)
CCOP(=O)(NC(C)C)Oc1ccc(SC)c(C)c1 (stereo not drawn) | 1.02 (inactive)
CCNc1nc(NCC)nc(SC)n1 | 1.08 (inactive)
